An excerpt weighted towards active compounds, which were near 18% of everything screened.
TGFb inhibitor: blocks TGF-b signaling. HepG2 CAGA-GFP TGF-b/SMAD3 reporter, GFP fluorescence, 18 h; TGF-beta stimulated, 500 pg/mL final. Potency, µM (series often up to 46.1 µM), inactives show at the top dose activity, negative = inhibition, usual class: inhibitors. 410,000 tested, 1.2% active; also: potency is read from the fitted curve at half-maximal effect; % is scaled to controls: 0 for no effect and ±100 for the full control effect; nearly all actives have a fitted effect of over 65% in size
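Using HEPG2 CAGA-GFP reporter cells at 1000 cells/well, we pinned test compounds, stimulated with recombinant TGF-beta (500 pg/mL final) and measured total well GFP after 18 h.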
TDP1 inh: blocks human tyrosyl-DNA phosphodiesterase 1. Q9NUW8. recombinant TDP1, AlphaScreen DNA substrate cleavage. Potency, µM (doses to about 130 µM), inactives show at the top dose activity change, negative = inhibition, hits mostly inhibitors. 350,000 tested, 0.28% active; also: potency is read from the fitted curve at half-maximal effect; % is scaled to controls: 0 for no effect and ±100 for the full control effect; nearly all actives have a fitted effect of over 40% in size
Target sequence (Q9NUW8 whole entry, looked up): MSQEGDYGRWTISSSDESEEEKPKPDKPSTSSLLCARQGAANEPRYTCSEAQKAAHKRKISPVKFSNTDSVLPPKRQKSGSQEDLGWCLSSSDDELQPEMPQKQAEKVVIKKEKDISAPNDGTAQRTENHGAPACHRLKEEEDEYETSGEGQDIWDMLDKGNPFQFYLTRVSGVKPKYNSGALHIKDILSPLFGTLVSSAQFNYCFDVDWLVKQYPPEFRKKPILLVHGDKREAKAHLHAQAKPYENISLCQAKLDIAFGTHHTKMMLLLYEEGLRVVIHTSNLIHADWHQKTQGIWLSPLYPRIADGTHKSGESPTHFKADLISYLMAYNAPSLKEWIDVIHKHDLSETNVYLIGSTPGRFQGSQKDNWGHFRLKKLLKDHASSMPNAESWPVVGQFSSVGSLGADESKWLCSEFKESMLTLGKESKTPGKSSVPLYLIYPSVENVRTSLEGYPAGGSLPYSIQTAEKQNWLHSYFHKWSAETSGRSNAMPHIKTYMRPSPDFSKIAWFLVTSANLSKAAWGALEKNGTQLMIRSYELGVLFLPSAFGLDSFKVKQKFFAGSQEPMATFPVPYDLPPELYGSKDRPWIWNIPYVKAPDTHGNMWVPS
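Recombinant human Tdp1 (E. coli-expressed, 1 nM final) preincubated with compounds 15 min at room temperature, then 5'-biotin/3'-phosphotyrosine-FITC DNA substrate (15 nM final) added for 5 min. AlphaScreen beads (10 ug/ml final) added 10 min; cleavage lowers signal.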
IL1B secr inh: inhibitors of inflammasome signaling (IL-1 beta secretion) | THP-1 LPS/ATP IL-1B secretion, AlphaLISA, 16 h; hits give low values | activity change, % at 57.5 µM | AID 743279 | 360,000 tested, 4.7% active; in the data active = activity change below about -50%; inconclusive = mostly about -30% to -49%; also: % is scaled to controls: 0 for no effect and ±100 for the full control effect
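Secreted IL-1B measured by AlphaLISA bead assay after 16 h compound exposure of THP-1 cells; compounds (final up to 57.5 uM) added 1 h before LPS (250 ng/mL) and ATP (1.25 mM) stimulation; lower signal means less secretion.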
DT40 TDP1 no CPT: qHTS for Inhibitors of human tyrosyl-DNA phosphodiesterase 1 (TDP1): qHTS in cells in absence of CPT | Potency, µM (series often up to 46.2 µM), for the others: at the top dose activity change, negative = growth inhibition, most hits filed as inhibitors | DT40 Tdp1-/- hTDP1 cells, no CPT, ATP luminescence, 48 h | AID 686978, 2013 | 420,000 tested, 15% active; also: potency is read from the fitted curve at half-maximal effect; % is scaled to controls: 0 for no effect and ±100 for the full control effect; nearly all actives have a fitted effect of over 55% in size
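Stably hTDP1-transfected Tdp1-null chicken DT40 cells were treated with library compounds minus camptothecin and grown for at least 48 hr at 37 °C, after which cellular ATP was quantified by luminescence.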
TDP1 cell CPT: growth inhibition of DT40 Tdp1-/-;hTDP1 cells with camptothecin (screen for TDP1 inhibitors); Potency, µM (highest dose often 46.2 µM), without a hit: top-dose activity change, negative = growth inhibition, usual class: inhibitors; AID 686979; chicken DT40 Tdp1-/-;hTDP1 cells + 20 nM CPT, ATP luminescence, 48 h; 420,000 tested, 12% active; also: potency is read from the fitted curve at half-maximal effect; % is scaled to controls: 0 for no effect and ±100 for the full control effect; nearly all actives have a fitted effect of over 55% in size
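Cell growth measured by CellTiter-Glo luminescence after a minimum 48 h, 37 C compound exposure with 20 nM CPT in Tdp1-knockout DT40 cells stably expressing hTDP1, seeded 400/well; qHTS titration format.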
HepG2 viability: HepG2 cytotoxicity, counter-screen for TGF-b inhibitors; HepG2 CAGA-GFP viability, ATP luminescence, 18 h; Potency, µM (doses to about 46.1 µM), inactives show at the top dose activity change, negative = cytotoxicity, usual class: cytotoxic; 410,000 tested, 0.76% active; also: potency is read from the fitted curve at half-maximal effect
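HepG2 CAGA-GFP cells (1000/well, DMEM with 1% FBS) received compound, then TGF-beta at 500 pg/mL final, and were incubated 18 hours at 37 degrees C. Viability was read by CellTiter-Glo luminescence. Media-only wells were set as complete cell-killing and DMSO as no toxicity.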
Starred values were filed as active, the others as inactive; i = inactive; ? = inconclusive; . = no result shown; ! = a repeat was not active; [ ] = another dose, or the depositor's remark. Unless noted, calls follow the shape of the dose curve; as a rule, active = well fitted curve in the direction sought with a large enough effect; inconclusive = small, poorly fitted or top-dose-only effect, or another doubt; inactive = no such curve, though single readings can be large; an effect the other way counts as inactive or inconclusive.

SMILES	TGFb inhibitor	TDP1 inh	IL1B secr inh	DT40 TDP1 no CPT	TDP1 cell CPT	HepG2 viability
CC(=O)c1cccc(-c2cnc3c(NC=O)cc(-c4ccc(C(=O)N5CCOCC5)cc4)cn23)c1	?	.	52.2	?	?	-8.9%
COc1ccc(-c2nc(NCCCN(C)C)c3ccccc3n2)cc1	-18.2%	.	?	?	-25.2%	-35.7%
Cc1ccc(F)cc1NC(=O)CCNC(=O)c1ccc([N+](=O)[O-])cc1	-2.7%	.	-74.1*	?	-22.9%	6.6%
CCNc1nc(N2CCCN(C)CC2)nc2cc(OC)c(OC)cc12	.	.	.	11.2µM*	11.2µM*	.
COc1ccc(Cc2c(C3CCCCC3)nc3c(C)cc(Br)cn23)c(C)c1	?	.	6.3	2.59µM*	2.59µM*	-23.4%
Cc1ccc(NC(=O)c2cnn3c2NC(=C2CC2)C=C3C(F)F)cc1	18.0%	.	.	-23.6%	-12.7%	10.0%
CCC(C)NCCOc1ccc(C)cc1[N+](=O)[O-] (stereo unspecified)	-3.6%	.	-53.6*	-20.8%	0.5%	17.7%
COc1ccc(Cc2nnc(SCC(=O)Nc3ccccc3C#N)o2)cc1	1.7%	5.3%	-4.0	-5.3%	-12.5%	-6.8%
c1ccc(CCNc2ncnc3ccccc23)cc1	-3.1%	3.1%	0.0	0.651µM*	0.517µM*	-11.8%
COc1ccc(N(Cc2cc(=O)[nH]c3ccccc23)C(=O)CCl)cc1	?	.	-98.2*	2.06µM*	2.06µM*	-94.0%
COc1ccc(O)c(/C=C2/SC(=S)N(Cc3ccccc3)C2=O)c1	?	.	4.7	20.6µM*	?	-54.5%
CCn1cc(C(=O)O)c(=O)c2cc(F)c(N3CCN(S(=O)(=O)c4ccc(Br)cc4)CC3)cc21	.	0.6%	.	.	.	.
CSCCNC(=O)C1(C)CCN1C(=O)C/C=C/c1ccccc1 (stereo unspecified)	-11.7%	.	-7.5	-12.5%	-2.9%	-2.1%
CC(C)[C@@H]1C(=O)N(S(C)(=O)=O)[C@H]2CCN(C(=O)/C=C\CN3CCCCC3)[C@@H]12	.	9.5%	.	?	33.5µM*	.
N#CC(Cc1cccs1)c1nc2ccccc2[nH]1 (stereo unspecified)	10.7%	.	0.0	-4.7%	4.5%	-24.2%
C=CCOc1nc2c(c(=O)n(C)c(=O)n2C)n1Cc1ccccc1Cl	-6.6%	3.4%	3.1	23.1µM*	16.4µM*	3.5%
CCc1cc(OCCN(C)C)ccc1Cl	-3.4%	-13.7%	17.1	-4.6%	2.9%	1.1%
O=C1CSC(=S)N1Cc1ccccc1	?	.	-9.7	20.6µM*	?	3.2%
COCCN(Cc1cc2cc(C)ccc2[nH]c1=O)S(=O)(=O)c1ccc(Cl)cc1	-22.2%	2.9%	-15.5	?	?	-15.9%
Cc1ccccc1Nc1cc(C(=O)NCCCN2CCN(c3cccc(Cl)c3)CC2)c2ccccc2n1	22.4µM*	6.6%	.	?	?	-59.1%
CC1Cc2cc(S(=O)(=O)NCc3ccccc3)ccc2N1C(=O)C1CCC1 (stereo unspecified)	-17.2%	1.6%	0.9	7.31µM*	20.6µM*	-19.6%
CCOc1ccc(NC(=O)c2nc3nc(C)cc(C(F)F)n3n2)cc1	1.9%	3.2%	.	-19.8%	-2.4%	9.8%
CC(C)NC(=S)NNc1nc2ccccc2s1	-10.4%	10.1%	2.6	2.91µM*	1.46µM*	5.4%
O=C(Nc1ccc(N2CCN(C(=O)c3cccs3)CC2)cc1)c1cccnc1	-5.6%	2.7%	-52.0*	?	?	2.6%
CCOC(=O)c1c(C)[nH]c(C(=O)CSc2nnc(-c3ccncc3)n2CC)c1C	?	5.4%	?	-23.8%	-2.1%	-9.0%
SMILES	TGFb inhibitor	TDP1 inh	IL1B secr inh	DT40 TDP1 no CPT	TDP1 cell CPT	HepG2 viability
Cc1ccccc1/C=N/Nc1nc2ccccc2[nH]1	-22.7%	8.6%	-68.4*	?	?	-17.2%
CCCCOc1ccc(NC(=O)C(=O)NCCCn2ccnc2)cc1	-16.5%	7.9%	10.1	18.4µM*	?	-6.1%
OC(c1ccc(F)c(F)c1)c1nc(-c2cccc3cccnc23)cs1 (stereo unspecified)	-4.4%	.	-19.4	?	?	-25.7%
CCCCCCn1cc(CN2CC(N3CCCC3)CS2(=O)=O)nn1 (stereo unspecified)	.	.	10.3	-18.7%	-3.6%	.
Cc1ccc(Cn2ncc(Cl)c(Cl)c2=O)cc1	?	3.1%	-102.6*	3.26µM*	5.17µM*	-114.9%
COc1cccc(C2C=C(c3ccc(C)cc3)Nc3c(C(=O)Nc4ccc(F)cc4)cnn32)c1OC (stereo unspecified)	?	4.2%	.	18.4µM*	?	-41.4%
C=C1CCC[C@]2(C)C[C@H]3OC(=O)C(CN4CCCCC4CO)[C@H]3CC12 (stereo partly specified)	?	.	.	11.6µM*	4.61µM*	-65.5%
O=C(NCc1ccco1)C1(c2ccccc2)CCCC1	-25.5%	6.6%	-1.0	7.08µM*	10.3µM*	-11.9%
COc1ccccc1CNC(=O)CSc1nnc(C)c2c(C)n(-c3ccccc3)nc12	?	0.0%	.	23.1µM*	20.6µM*	-26.2%
CCCc1cc2c(cc1N(C)S(=O)(=O)c1ccccc1)OCO2	2.7%	.	-18.5	3.66µM*	3.66µM*	-8.3%

Bioassay records as filed in PubChem BioAssay.
